Experimental data taken from PubChem BioAssay (NCI).
About 83,000 compounds went through this panel and 20% of them were active in at least one assay; those are over-represented in the sample as a whole.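 Step 1: grow cells in 96-well plates. Step 2: add test compound at a single concentration. Step 3: incubate 48 h. Step 4: record percent growth.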 Values without a mark were called inactive. Activity calls are given as the source filed them. How the source made its calls: active means growth percent below 10; inactive means the rest.

Assays:
Assay in all cases: NCI-60 one-dose screen, 48 h (100 = growth as untreated, 0 = no growth, -100 = all killed)
[1] = system: RPMI-8226 leukemia; conditions: 10 µM
[2] = system: OVCAR-8 ovarian; conditions: 10 µM
[3] = system: OVCAR-5 ovarian; conditions: 10 µM
[4] = system: OVCAR-4 ovarian; conditions: 10 µM
[5] = system: SK-OV-3 ovarian; conditions: 10 µM
[6] = system: IGROV1 ovarian; conditions: 10 µM
[7] = system: OVCAR-3 ovarian; conditions: 10 µM
[8] = system: HS 578T breast; conditions: 10 µM
[9] = system: NCI/ADR-RES ovarian; conditions: 10 µM
[10] = system: T-47D breast; conditions: 10 µM
[11] = system: BT-549 breast; conditions: 10 µM
[12] = system: MDA-MB-435 melanoma; conditions: 10 µM
[13] = system: SW-620 colon; conditions: 10 µM
[14] = system: MCF7 breast; conditions: 10 µM unless noted
[15] = system: HCT-116 colon; conditions: 10 µM
[16] = system: HCC-2998 colon; conditions: 10 µM
[17] = system: KM12 colon; conditions: 10 µM
[18] = system: SR leukemia; conditions: 10 µM

SMILES | growth [1] | growth [2] | growth [3] | growth [4] | growth [5] | growth [6] | growth [7] | growth [8] | growth [9] | growth [10] | growth [11] | growth [12] | growth [13] | growth [14] | growth [15] | growth [16] | growth [17] | growth [18]
CC(C)(C)n1nc(C2CC2)c(Br)c1NC(=O)c1ccccc1F | 96.7% | 101% | 104% | 87.1% | 94.5% | 99.3% | 117% | 94.9% | 103% | 108% | 110% | 102% | 105% | 95.7% | 109% | 106% | 98.5% | 
CN(C)CCN(Cc1ccccc1)c1ccccc1 |  | 115% | 125% |  | 110% | 124% | 121% | 112% | 103% | 95% | 119% | 95% | 102% | 112% | 113% | 105% | 113% | 88.1%
COc1ccc(C(=O)C(Br)C(Br)C(=O)O)cc1 (stereo not drawn) | 110% | 105% | 101% | 118% | 104% | 110% | 116% | 99.6% | 92.1% | 106% | 99.5% | 108% | 113% | 91.1% | 94.9% | 113% | 111% | 
COc1cccc(COC(=O)Nc2ccccc2)c1OC | 90.1% | 96.9% | 105% | 117% | 111% | 101% | 111% | 115% | 105% | 93.1% | 107% | 91.7% | 114% | 97.6% | 104% | 102% | 106% | 
CS(=O)CC1=NC(=N)N=C1CS(C)=O (stereo not drawn) | 107% | 99.9% | 111% | 103% | 108% | 113% | 118% | 89.9% | 103% |  | 110% | 109% | 108% | 95% | 102% | 104% | 108% | 
Oc1ccc(O)cc1 | 67.6% | 94.6% | 123% | 105% | 114% | 108% | 109% | 104% | 92.4% | 114% | 82.7% | 99.7% | 112% |  | 107% | 114% | 103% | 
O=C(Cc1nc2ccc([N+](=O)[O-])cc2nc1CC(=O)c1ccccc1)c1ccccc1 | 42.9% | 50% | 89.6% | 34.3% | 103% | 79.2% | 60.1% | 51.6% | 29.8% |  | 37.3% | 63.3% | 62.6% | 30.1% | 34.8% | 89% | 39.4% | 
NCC(=O)CCC(=O)O | 118% | 104% | 120% | 98% | 99.8% | 112% | 111% | 108% | 107% | 100% | 110% | 108% | 108% |  | 114% | 97.4% | 108% | 
CC1(O)OC(COc2ccc(Cl)cc2)COC1O (stereo not drawn) | 109% | 100% | 111% | 99.1% | 116% | 113% | 116% | 95.5% | 103% |  | 112% | 106% | 101% | 90.4% | 103% | 109% | 108% | 
COC(=O)c1[nH]c(=O)c(C#N)c(C(=O)OC)c1C(=O)c1ccccc1 | 107% | 101% | 113% | 97.5% | 101% | 105% | 107% | 84.4% | 97.5% |  | 110% | 99.9% | 102% | 68.9% | 99.3% | 113% | 102% | 
CCOC(=O)C(C#N)Cc1ccccc1 (stereo not drawn) | 101% | 115% | 103% | 114% | 123% | 114% | 117% | 112% | 117% | 107% |  | 109% | 117% | 103% | 112% | 118% | 133% | 
COc1ccc2c(c1)CCc1c-2n[nH]c1-c1[nH]nc2c1CCc1cc(OC)ccc1-2 | 61.2% | 84.7% | 89.6% | 77.3% | 77% | 62.4% | 41.3% | 48.7% | 33.9% |  | 54.6% | -5.37% (active) | 45% | 12.6% | 32.4% | 80.9% | 47.6% | 
CN(C)CCN(C)CC(C)(C)C(=O)/C=C/c1ccc(Cl)cc1 | -24.1% (active) | -35.4% (active) | 3.63% (active) | 7.86% (active) | 5.56% (active) | 15.6% | 10.4% | -4.14% (active) | -36.1% (active) |  | -34.5% (active) | 0.434% (active) | -24.2% (active) | -8.84% (active) | -92.1% (active) | -92.9% (active) | -23.7% (active) | 
CCS(=O)(=O)CCCl | 101% | 104% | 105% | 101% | 104% | 107% | 116% | 96.4% | 105% |  | 95.9% | 104% | 102% | 76.8% | 98.7% | 125% | 99.1% | 
CC(=O)CC(=O)N(C)C | 97.9% | 101% | 104% | 101% | 108% | 109% | 112% | 98.3% | 100% |  | 99.5% | 98.2% | 101% | 94.8% | 95.6% | 108% | 102% | 
COC(=O)c1cccc(Br)c1 | 106% | 112% | 88.8% | 112% | 118% | 116% | 121% | 117% | 106% | 111% | 107% | 94% | 114% | 116% | 97.8% | 107% | 112% | 
CCOC(=O)c1cc(/C=C/c2cccc(Cl)c2)on1 | 4.16% (active) | 99.5% | 101% | 83.7% | 111% | 93.9% | 99.1% | 76.4% | 91% |  | 87.2% | 83% | 84.2% | 13.9% | -57.7% (active) | 97.2% | 57.4% | 
CC(C)NC(=O)OCc1c(COC(=O)NC(C)C)c(-c2ccc(Cl)c(Cl)c2)n2c1SCC2 | 36% | 44.7% | -15.6% (active) | 38.2% | 21.9% | 3.1% (active) | 47.2% | 36.3% | 38.2% |  | 21.7% | 67.2% | 44.8% | 32.2% | 29.9% | 72.8% | 77.6% | 
COc1ccccc1C1OC2=Nc3cc(C)c(C)cc3NC2C1=O (stereo not drawn) | 93.5% | 69% | 62.1% | -14.2% (active) | 79.6% | 88.7% | 22.4% | 39.9% | 61.2% |  | 88.6% | 82.5% | 73.9% | 56.8% | 39.2% | 105% | 93% | 
Cc1ccc(C)n1-c1ccsc1C(=O)NNC(=O)C(Cl)Cl | 107% | 106% | 112% | 96.9% | 95.7% | 108% | 107% | 100% | 102% |  | 112% | 98.4% |  | 96.9% | 105% | 105% | 101% | 
